{"source": "paper PMC7862700", "about": "“An all-to-all approach to the identification of sequence-specific readers for epigenetic DNA modifications on cytosine”", "assay_in_all_cases": "DAPPL (digital affinity profiling via proximity ligation, sequencing); 10 mM Tris-HCl pH 7.5, 50 mM NaCl, 1 mM DTT, 4% glycerol, room temperature, 30 min; GST-TFs on glutathione beads, 16-mer random dsDNA library, 0.1% formaldehyde crosslink after washing; high values mean tight binding", "details_in_all_cases": "protein: recombinant; tags: N-terminal GST; dsDNA, one strand shown", "key": {"FLI1": {"target": "T1, FLI1 (Homo sapiens, UniProt Q01543 1-452)", "T1 sequence": "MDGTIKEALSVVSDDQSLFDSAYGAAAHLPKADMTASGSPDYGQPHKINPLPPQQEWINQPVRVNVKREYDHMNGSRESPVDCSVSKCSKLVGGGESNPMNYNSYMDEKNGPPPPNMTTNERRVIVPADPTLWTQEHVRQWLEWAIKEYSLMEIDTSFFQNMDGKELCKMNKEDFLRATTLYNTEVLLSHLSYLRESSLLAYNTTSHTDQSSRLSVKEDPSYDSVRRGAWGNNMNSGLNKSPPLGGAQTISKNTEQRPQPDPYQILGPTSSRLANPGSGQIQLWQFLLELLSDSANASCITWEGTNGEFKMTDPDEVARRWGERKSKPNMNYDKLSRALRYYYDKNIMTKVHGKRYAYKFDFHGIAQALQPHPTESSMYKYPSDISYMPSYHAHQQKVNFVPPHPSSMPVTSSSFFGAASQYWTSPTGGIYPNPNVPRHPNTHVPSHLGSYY", "how_it_was_run": "(§1)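 Binding signal is each hexamer's read frequency for a factor divided by its frequency in the tag-only sample. The factors were GST-fused human transcription factors from yeast, captured on glutathione beads, DNA-barcoded and pooled with that sample. Pools were incubated with 200 nmole of a random double-stranded 16-mer DNA library in Tris/NaCl/DTT/glycerol buffer at room temperature for 30 min, then washed, crosslinked with 0.1% formaldehyde, proximity-ligated with BsaI/T4 ligase (1 h, 37 °C), PCR-amplified and sequenced on an Illumina NextSeq500.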"}, "ETV3L": {"target": "T2, ETV3L (Homo sapiens, UniProt Q6ZN32 1-361)", "T2 sequence": "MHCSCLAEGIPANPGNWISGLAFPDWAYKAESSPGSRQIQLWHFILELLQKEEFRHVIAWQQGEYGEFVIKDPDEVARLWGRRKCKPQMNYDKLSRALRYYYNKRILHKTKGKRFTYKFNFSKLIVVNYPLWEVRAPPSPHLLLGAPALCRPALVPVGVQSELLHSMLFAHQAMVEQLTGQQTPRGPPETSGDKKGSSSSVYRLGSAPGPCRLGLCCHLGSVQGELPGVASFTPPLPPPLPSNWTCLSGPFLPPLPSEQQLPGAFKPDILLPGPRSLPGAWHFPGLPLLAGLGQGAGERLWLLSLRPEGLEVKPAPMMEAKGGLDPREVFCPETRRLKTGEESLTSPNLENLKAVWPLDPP", "how_it_was_run": "as §1"}, "ELF1": {"target": "ELF1 (Homo sapiens, UniProt P32519 1-619)", "sequence (P32519 whole entry)": "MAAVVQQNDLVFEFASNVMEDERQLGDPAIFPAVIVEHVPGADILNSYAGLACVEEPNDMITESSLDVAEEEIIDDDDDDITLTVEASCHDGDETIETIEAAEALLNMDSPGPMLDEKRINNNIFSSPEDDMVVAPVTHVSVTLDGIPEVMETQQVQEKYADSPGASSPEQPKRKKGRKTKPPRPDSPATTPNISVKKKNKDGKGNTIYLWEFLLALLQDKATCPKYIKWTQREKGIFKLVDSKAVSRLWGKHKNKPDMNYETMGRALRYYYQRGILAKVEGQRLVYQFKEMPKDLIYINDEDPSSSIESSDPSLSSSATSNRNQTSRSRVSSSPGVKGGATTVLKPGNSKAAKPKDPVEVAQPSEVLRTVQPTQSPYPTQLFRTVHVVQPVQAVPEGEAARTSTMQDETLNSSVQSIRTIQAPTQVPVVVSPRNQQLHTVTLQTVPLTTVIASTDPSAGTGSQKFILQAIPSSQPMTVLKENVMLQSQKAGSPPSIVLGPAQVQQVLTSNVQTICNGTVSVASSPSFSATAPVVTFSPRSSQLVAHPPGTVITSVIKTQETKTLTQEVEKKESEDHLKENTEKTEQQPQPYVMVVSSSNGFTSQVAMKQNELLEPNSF", "how_it_was_run": "as §1"}, "ETV7": {"target": "T3, ETV7 (Homo sapiens, UniProt Q9Y603 1-341)", "T3 sequence": "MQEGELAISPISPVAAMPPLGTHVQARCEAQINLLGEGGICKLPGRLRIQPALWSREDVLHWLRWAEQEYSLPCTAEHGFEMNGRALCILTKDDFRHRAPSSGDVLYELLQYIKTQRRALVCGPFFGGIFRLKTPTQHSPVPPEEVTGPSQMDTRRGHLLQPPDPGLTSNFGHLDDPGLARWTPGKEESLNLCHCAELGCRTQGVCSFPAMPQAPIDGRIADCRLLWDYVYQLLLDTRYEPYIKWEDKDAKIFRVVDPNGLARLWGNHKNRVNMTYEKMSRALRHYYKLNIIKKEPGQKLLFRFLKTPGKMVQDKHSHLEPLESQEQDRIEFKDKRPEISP", "how_it_was_run": "as §1"}, "ETV3": {"target": "T4, ETV3 (Homo sapiens, UniProt P41162-2 1-143)", "T4 sequence": "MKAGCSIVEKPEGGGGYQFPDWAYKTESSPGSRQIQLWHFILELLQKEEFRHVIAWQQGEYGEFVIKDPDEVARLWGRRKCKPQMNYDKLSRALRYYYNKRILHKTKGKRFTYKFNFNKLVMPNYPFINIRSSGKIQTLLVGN", "how_it_was_run": "as §1"}, "SPI1": {"target": "SPI1 (Homo sapiens, UniProt P17947 1-270)", "how_it_was_run": "as §1"}, "ELK4": {"target": "T5, ELK4 (Homo sapiens, UniProt P28324-2 1-405)", "T5 sequence": "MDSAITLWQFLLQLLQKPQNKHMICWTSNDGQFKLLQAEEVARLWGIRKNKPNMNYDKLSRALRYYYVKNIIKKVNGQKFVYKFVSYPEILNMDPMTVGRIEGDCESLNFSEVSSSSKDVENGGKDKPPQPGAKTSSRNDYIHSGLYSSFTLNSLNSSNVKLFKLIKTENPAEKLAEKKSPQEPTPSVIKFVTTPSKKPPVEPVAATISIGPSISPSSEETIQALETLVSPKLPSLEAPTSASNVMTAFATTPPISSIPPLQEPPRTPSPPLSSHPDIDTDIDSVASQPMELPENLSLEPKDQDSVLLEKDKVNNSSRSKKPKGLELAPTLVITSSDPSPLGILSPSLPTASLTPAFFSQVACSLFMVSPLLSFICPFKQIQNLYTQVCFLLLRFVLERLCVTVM", "how_it_was_run": "as §1"}, "ETV2": {"target": "T6, ETV2 (Homo sapiens, UniProt O00321 1-342)", "T6 sequence": "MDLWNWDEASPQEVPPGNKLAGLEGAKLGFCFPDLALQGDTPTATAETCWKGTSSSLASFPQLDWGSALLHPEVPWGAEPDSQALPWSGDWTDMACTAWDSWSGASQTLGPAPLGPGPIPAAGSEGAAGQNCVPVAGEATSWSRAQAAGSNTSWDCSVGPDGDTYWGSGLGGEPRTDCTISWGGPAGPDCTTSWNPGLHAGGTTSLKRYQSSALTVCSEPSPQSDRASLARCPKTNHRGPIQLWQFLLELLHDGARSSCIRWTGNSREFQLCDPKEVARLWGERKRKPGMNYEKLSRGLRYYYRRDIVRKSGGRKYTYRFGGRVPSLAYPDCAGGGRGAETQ", "how_it_was_run": "as §1"}, "ETV6": {"target": "ETV6 (Homo sapiens, UniProt P41212 1-452)", "sequence (P41212 whole entry)": "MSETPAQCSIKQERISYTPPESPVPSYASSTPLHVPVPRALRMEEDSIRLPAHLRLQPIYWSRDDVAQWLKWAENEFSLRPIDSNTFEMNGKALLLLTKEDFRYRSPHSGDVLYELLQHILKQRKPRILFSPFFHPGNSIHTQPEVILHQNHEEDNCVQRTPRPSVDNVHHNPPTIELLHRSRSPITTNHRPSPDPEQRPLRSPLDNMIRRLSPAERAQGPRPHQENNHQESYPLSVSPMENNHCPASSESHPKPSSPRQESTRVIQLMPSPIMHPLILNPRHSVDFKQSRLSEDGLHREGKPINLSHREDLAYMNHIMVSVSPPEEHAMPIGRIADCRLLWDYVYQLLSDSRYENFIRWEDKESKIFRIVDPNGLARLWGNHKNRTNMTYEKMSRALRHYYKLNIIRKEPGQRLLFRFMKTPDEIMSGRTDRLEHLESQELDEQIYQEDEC", "how_it_was_run": "as §1"}, "ERG": {"target": "T7, ERG (Homo sapiens, UniProt P11308 1-479)", "T7 sequence": "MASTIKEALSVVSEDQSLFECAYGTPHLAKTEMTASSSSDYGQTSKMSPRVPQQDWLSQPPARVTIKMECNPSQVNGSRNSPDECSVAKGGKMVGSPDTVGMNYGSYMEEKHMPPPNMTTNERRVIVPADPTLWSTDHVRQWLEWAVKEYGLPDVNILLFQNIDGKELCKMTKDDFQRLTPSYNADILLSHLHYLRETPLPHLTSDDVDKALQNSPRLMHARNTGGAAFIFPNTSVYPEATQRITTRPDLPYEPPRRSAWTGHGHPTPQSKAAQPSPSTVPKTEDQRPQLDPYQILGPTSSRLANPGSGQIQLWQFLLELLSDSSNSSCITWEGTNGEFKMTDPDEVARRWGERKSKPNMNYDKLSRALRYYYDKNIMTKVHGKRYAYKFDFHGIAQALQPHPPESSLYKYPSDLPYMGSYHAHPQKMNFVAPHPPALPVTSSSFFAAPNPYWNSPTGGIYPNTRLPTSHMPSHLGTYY", "how_it_was_run": "as §1"}, "EHF": {"target": "T8, EHF (Homo sapiens, UniProt Q9NZC4 1-300)", "T8 sequence": "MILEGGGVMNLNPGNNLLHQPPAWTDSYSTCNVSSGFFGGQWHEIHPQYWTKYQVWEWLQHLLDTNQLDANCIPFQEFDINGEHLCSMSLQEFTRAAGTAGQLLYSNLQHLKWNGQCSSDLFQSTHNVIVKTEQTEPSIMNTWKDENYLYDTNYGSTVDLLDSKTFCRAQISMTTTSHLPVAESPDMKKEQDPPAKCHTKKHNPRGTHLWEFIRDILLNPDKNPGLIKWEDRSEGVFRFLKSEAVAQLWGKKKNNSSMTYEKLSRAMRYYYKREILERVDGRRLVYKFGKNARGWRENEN", "how_it_was_run": "as §1"}, "SPIB": {"target": "SPIB (Homo sapiens, UniProt Q01892 1-262)", "sequence (Q01892 whole entry)": "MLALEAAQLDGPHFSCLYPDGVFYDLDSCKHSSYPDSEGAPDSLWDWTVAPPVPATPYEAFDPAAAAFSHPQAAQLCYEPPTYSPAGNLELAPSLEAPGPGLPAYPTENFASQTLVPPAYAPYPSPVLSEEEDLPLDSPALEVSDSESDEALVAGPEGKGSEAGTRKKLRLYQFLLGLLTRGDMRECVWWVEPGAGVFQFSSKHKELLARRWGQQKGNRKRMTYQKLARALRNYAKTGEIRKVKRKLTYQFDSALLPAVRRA", "how_it_was_run": "as §1"}, "ELF3": {"target": "T9, ELF3 (Homo sapiens, UniProt P78545 1-371)", "T9 sequence": "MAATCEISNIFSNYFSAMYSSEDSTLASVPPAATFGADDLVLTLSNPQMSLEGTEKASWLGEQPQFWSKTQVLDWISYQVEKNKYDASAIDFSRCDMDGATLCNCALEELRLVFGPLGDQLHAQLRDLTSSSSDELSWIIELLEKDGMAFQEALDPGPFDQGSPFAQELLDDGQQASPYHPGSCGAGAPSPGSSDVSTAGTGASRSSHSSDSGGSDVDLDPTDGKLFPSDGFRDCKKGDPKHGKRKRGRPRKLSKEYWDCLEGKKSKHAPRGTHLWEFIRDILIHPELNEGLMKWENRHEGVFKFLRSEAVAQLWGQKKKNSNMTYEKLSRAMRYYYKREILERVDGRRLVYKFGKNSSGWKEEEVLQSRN", "how_it_was_run": "as §1"}, "ETV1": {"target": "ETV1 (Homo sapiens, UniProt P50549 1-477)", "sequence (P50549 whole entry)": "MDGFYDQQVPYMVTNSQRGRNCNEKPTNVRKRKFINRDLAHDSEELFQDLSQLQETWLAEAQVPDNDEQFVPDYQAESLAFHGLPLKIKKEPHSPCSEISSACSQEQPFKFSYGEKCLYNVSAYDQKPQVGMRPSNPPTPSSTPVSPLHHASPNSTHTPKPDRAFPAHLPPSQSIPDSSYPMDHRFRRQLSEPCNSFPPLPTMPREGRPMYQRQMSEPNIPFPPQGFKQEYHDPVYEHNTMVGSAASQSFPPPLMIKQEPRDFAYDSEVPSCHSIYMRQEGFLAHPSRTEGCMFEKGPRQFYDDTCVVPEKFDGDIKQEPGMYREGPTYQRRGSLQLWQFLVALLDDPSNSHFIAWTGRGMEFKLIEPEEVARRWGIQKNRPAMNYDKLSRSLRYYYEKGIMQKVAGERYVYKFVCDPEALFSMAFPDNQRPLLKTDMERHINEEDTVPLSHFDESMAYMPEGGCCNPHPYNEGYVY", "how_it_was_run": "as §1"}}}
{"sequence": "GTGACT", "values": [{"measurement": "binding signal", "setting": "FLI1", "value": "1.02 fold enrichment (6-mer frequency, TF over GST control)"}, {"measurement": "binding signal", "setting": "ETV3L", "value": "1.01 fold enrichment (6-mer frequency, TF over GST control)"}]}
{"sequence": "GTCCAA", "values": [{"measurement": "binding signal", "setting": "FLI1", "value": "1.03 fold enrichment (6-mer frequency, TF over GST control)"}, {"measurement": "binding signal", "setting": "ELF1", "value": "1.03 fold enrichment (6-mer frequency, TF over GST control)"}, {"measurement": "binding signal", "setting": "ETV7", "value": "1.01 fold enrichment (6-mer frequency, TF over GST control)"}, {"measurement": "binding signal", "setting": "ETV3", "value": "1.04 fold enrichment (6-mer frequency, TF over GST control)"}]}
{"sequence": "GTGCGC", "values": [{"measurement": "binding signal", "setting": "FLI1", "value": "1.02 fold enrichment (6-mer frequency, TF over GST control)"}, {"measurement": "binding signal", "setting": "SPI1", "value": "1.02 fold enrichment (6-mer frequency, TF over GST control)"}, {"measurement": "binding signal", "setting": "ELK4", "value": "1.15 fold enrichment (6-mer frequency, TF over GST control)"}, {"measurement": "binding signal", "setting": "ETV2", "value": "1.02 fold enrichment (6-mer frequency, TF over GST control)"}, {"measurement": "binding signal", "setting": "ETV3", "value": "1.04 fold enrichment (6-mer frequency, TF over GST control)"}, {"measurement": "binding signal", "setting": "ETV6", "value": "1.03 fold enrichment (6-mer frequency, TF over GST control)"}]}
{"sequence": "ACGTCA", "values": [{"measurement": "binding signal", "setting": "FLI1", "value": "1.01 fold enrichment (6-mer frequency, TF over GST control)"}, {"measurement": "binding signal", "setting": "ERG", "value": "1.01 fold enrichment (6-mer frequency, TF over GST control)"}, {"measurement": "binding signal", "setting": "EHF", "value": "1.01 fold enrichment (6-mer frequency, TF over GST control)"}, {"measurement": "binding signal", "setting": "SPIB", "value": "1.09 fold enrichment (6-mer frequency, TF over GST control)"}, {"measurement": "binding signal", "setting": "ELF3", "value": "1.03 fold enrichment (6-mer frequency, TF over GST control)"}, {"measurement": "binding signal", "setting": "ETV1", "value": "1.05 fold enrichment (6-mer frequency, TF over GST control)"}]}
